BioA inh – M. tuberculosis BioA enzyme inhibitors, primary screen, biochemical, plate reader, single point, HTS; 7,8-diaminopelargonic acid synthase BioA (Mycobacterium tuberculosis); purified M. tuberculosis BioA enzyme; inhibition, % at 9.99 µM; hit rate 0.096% among 360,000; AID 602481, 2012; in the data active = inhibition above about 40%
TcdB inh – TcdB glycohydrolase inhibitors, primary screen, biochemical, single point, plate reader | Toxin B (Clostridioides difficile), P18177 | TcdB glycohydrolase enzymatic assay | inhibition, % at 9.99 µM | hit rate 0.24% among 350,000 | AID 652162, 2013; in the data active = inhibition above about 10%
Target sequence (P18177 whole entry, looked up): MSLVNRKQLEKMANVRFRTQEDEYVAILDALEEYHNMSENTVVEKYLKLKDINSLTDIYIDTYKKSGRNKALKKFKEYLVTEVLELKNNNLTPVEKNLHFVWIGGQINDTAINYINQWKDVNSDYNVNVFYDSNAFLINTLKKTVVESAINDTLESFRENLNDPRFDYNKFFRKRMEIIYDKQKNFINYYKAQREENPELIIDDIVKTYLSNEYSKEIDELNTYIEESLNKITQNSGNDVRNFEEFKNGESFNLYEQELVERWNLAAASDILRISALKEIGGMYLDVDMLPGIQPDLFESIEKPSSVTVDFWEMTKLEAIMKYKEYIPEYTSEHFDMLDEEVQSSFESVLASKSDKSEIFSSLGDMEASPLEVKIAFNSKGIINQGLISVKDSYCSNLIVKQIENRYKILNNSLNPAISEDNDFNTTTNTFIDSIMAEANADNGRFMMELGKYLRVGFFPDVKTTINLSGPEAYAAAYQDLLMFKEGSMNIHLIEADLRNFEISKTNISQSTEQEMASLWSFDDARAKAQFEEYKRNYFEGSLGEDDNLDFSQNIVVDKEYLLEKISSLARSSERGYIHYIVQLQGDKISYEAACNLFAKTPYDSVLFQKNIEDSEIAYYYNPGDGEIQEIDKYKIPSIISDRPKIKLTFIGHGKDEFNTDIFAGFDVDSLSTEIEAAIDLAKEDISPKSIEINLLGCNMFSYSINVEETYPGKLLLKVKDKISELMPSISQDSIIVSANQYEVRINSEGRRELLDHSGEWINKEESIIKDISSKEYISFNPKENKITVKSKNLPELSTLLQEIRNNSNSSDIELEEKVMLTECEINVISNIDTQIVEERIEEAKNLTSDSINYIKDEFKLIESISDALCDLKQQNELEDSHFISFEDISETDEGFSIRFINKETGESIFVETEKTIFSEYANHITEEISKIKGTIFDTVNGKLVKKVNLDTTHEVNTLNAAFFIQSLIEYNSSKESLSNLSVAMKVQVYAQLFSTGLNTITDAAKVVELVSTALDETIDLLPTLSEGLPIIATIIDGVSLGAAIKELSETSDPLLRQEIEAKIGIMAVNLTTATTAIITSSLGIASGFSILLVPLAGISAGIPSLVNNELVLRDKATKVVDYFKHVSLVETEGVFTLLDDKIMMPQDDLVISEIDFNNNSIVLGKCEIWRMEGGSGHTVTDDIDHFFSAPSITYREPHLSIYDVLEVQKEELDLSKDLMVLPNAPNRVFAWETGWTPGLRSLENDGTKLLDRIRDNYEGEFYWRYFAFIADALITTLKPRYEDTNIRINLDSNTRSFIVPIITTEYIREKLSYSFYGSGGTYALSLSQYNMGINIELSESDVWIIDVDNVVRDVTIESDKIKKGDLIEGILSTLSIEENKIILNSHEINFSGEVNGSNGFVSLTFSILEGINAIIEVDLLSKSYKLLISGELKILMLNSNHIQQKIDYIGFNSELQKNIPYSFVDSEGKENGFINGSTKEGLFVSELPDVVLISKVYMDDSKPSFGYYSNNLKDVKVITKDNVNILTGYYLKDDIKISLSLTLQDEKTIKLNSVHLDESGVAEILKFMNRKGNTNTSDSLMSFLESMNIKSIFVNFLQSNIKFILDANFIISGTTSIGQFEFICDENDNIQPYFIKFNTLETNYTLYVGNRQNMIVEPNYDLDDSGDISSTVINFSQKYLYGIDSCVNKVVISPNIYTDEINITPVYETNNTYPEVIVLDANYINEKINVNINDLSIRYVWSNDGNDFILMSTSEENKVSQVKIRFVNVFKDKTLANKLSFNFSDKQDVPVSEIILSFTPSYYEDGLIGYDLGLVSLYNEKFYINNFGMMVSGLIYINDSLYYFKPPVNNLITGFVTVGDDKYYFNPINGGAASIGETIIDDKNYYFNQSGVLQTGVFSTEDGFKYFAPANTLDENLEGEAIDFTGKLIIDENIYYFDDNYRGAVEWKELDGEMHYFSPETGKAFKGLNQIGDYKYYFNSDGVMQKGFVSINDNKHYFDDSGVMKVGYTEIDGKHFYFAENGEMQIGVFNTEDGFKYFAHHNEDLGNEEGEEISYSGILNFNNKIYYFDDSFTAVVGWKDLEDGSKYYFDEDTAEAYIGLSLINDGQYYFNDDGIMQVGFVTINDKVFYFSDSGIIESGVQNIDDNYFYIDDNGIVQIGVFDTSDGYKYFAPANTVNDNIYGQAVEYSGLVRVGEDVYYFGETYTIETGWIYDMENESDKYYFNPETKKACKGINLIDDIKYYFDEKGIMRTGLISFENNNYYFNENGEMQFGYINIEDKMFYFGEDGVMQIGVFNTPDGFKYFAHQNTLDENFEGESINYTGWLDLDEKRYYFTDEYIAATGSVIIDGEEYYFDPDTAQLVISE
PriA SSB inh – inhibitors of Klebsiella pneumoniae PriA binding to SSB C-terminal tail, primary screen, biochemical, AlphaScreen. AlphaScreen SSBct-PriA binding, biotinylated peptide. PriA–SSB C-terminal tail interaction (Klebsiella pneumoniae). inhibition, % at 33 µM. hit rate 0.6% among 430,000; in the data active = inhibition mostly above about 37%, no sharp cut-off; inactive = mostly below about 20%;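 also: plate controls were negative control peptide for no effect and reference peptide for full effect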
PrP UTR inh – inhibition of PrP 5' UTR reporter expression | cell-based PrP 5' UTR mRNA reporter, plate reader | inhibition, % (test concentration not listed) | hit rate 0.35% among 340,000 | AID 488862, 2010; in the data active = inhibition above about 52%; also: 0 = median of the neutral control wells
FadD28 FP inh – inhibitors of FadD28 bisubstrate probe binding, primary screen, biochemical, fluorescence polarization, single point; Mycobacterium tuberculosis FadD28 fatty-acid-AMP ligase; inhibition, % at 12.5 µM; hit rate 0.22% among 360,000; AID 588549, 2011; in the data active = inhibition above about 8.5%, passing the limit was not always enough
Mtb hypoxia inh – PubChem AID 1159583; M. tuberculosis hypoxia-regulated fluorescent reporter, fluorescence; fluorescence inhibition, % (concentration not given with the values); hit rate 0.1% among 300,000; in the data active = fluorescence inhibition mostly above about 23%, no sharp cut-off; inactive = mostly below about 17%
* = called active by the depositor; / = not tested or not shown. A selection: hits, their analogues and other compounds. The true share with any hit is near 1%.

SMILES | BioA inh | TcdB inh | PriA SSB inh | PrP UTR inh | FadD28 FP inh | Mtb hypoxia inh
Oc1ccc(Br)cc1/C=N/n1c(C2CCCCC2)n[nH]c1=S | 2 | -2 | / | -7 | 16* | /
C/C(=N\NS(=O)(=O)c1ccc(C)cc1)c1ccc(C)o1 | -2 | -1 | / | -14 | 0 | /
CN1[C@@H]2Cn3c(ccc(-c4cccc(F)c4)c3=O)[C@H]1[C@@H](C(=O)N1CCOCC1)[C@@H]2CO | 0 | 0 | / | / | / | /
COc1ccc(S(=O)(=O)N2CCSC2c2ccccc2)cc1 (stereo unspecified) | -1 | / | -40 | -8 | -5 | 1
O=c1[nH]c(/C=C/c2ccc(Br)cc2)nc2c1cnn2-c1ccccc1 | / | / | / | / | / | 2
COc1cc(C=NNS(=O)(=O)c2ccc(C)c([N+](=O)[O-])c2)ccc1O | / | / | -5 | / | / | 7
N#Cc1nc(COc2ccc(Cl)cc2Cl)oc1N1CCOCC1 | -3 | / | 56* | 6 | 0 | -1
O=C(C[C@H]1CC[C@@H]2[C@H](COC[C@H](O)CN2S(=O)(=O)c2ccccc2)O1)NCc1ccc(-c2ccccc2)cc1 | 1 | -1 | / | / | / | /
COc1cc2ccccc2cc1C(=O)N(CCN(C)C)c1nc2c(OC)ccc(OC)c2s1 | -2 | 0 | 46* | -14 | 0 | -8
Cn1ncc(Cl)c1C(=O)N/N=C/c1cccc(OC2CSC2)c1 | / | 23* | / | 5 | 1 | /
O=C(COc1ccccc1)NCC(=O)Nc1ccc(S(=O)(=O)NCc2ccco2)cc1 | 2 | / | 19 | -41 | -4 | /
Cc1ccc(-c2nc(-c3ccccn3)no2)cc1[N+](=O)[O-] | / | 0 | -2 | 3 | -2 | -1
O=C(CN1CCCC1)Nc1sc2c(c1C(=O)Nc1ccc(Br)cc1)CCC2 | -2 | 0 | 75* | -6 | -1 | /
O=c1[nH]ncc2c3ccccc3n(Cc3ccccc3F)c12 | -1 | / | -5 | -26 | -3 | 2
CCCCCCCCCCCCCCCC(O)C(N)CO (stereo unspecified) | -2 | 2 | -14 | -15 | 49* | 4
O=C(Nc1nc(-c2ccc([N+](=O)[O-])cc2)cs1)c1ccccc1Br | / | / | -9 | / | / | /
Clc1cccc(-c2ccc3ncnc(NCc4cccs4)c3c2)c1 | -10 | 11* | -9 | -2 | 0 | -3
O=C(NNc1ccc(C(F)(F)F)cc1[N+](=O)[O-])c1ccc(NS(=O)(=O)c2ccc(F)cc2)cc1 | / | / | 60* | -10 | -3 | 2
O=C(O)c1ccc(-n2nnc3ccccc32)c([N+](=O)[O-])c1 | 0 | 14* | 0 | -19 | -2 | 15
O=[N+]([O-])c1ccc(-[n+]2nc(-c3ccccc3)nn2-c2ccc(I)cc2)cc1 | / | / | 155* | / | / | /
O=C(NCc1ccccc1)C1CCCN(S(=O)(=O)c2cccnc2)C1 (stereo unspecified) | -2 | / | -7 | -6 | -1 | /
Cn1nc(C(=O)OCC(=O)NCc2ccc(Cl)cc2)c2ccccc2c1=O | 0 | 2 | -12 | -14 | 0 | 31*
Cn1ccnc1SCc1ccc(O)c2ncccc12 | / | / | 128* | / | / | /
c1ccc(C2Nc3ccccc3-c3nc4ccccc4n32)cc1 (stereo unspecified) | 0 | / | -9 | -4 | -3 | 7
CN(C)c1ccc(NC2=C(Cl)C(=O)c3ccccc3C2=O)cc1 | 1 | -1 | 64* | -16 | -2 | 16
SMILES | BioA inh | TcdB inh | PriA SSB inh | PrP UTR inh | FadD28 FP inh | Mtb hypoxia inh
O=c1[nH]c(/C=C\c2ccc(O)c(Cl)c2)nc(O)c1[N+](=O)[O-] | -5 | 12* | -7 | 2 | 1 | -2
COc1ccc2oc(C(=O)Nc3nc(-c4ccccn4)cs3)c(C)c2c1 | / | 0 | 42* | -5 | -3 | 7
CC1(C)SC2C(NC(=O)C(N)c3ccc(O)cc3)C(=O)N2C1C(=O)O (stereo unspecified) | / | / | / | / | / | 4
CCOC(=O)c1ccc(Oc2c(C)oc3c4c(ccc3c2=O)OCN(C2CCS(=O)(=O)C2)C4)cc1 (stereo unspecified) | / | / | 38* | / | / | /
CC1CCN(c2c([N+](=O)[O-])nn(-c3ccc4c(c3)OCCO4)[n+]2[O-])CC1 | 0 | / | 40* | -21 | 0 | -3
O=C(NCCS(=O)(=O)N1CCN(c2ccccn2)CC1)c1cc2ccccc2o1 | / | / | -24 | / | / | /
COc1ccc(N2CCN(C(=O)Cc3cccs3)CC2)cc1 | 3 | 2 | 0 | -14 | -2 | /
